According to PubChem BioAssay AID504652 (National Center for Advancing Translational Sciences (NCATS), 2011):
The campaign covered roughly 360,000 compounds. About 11,000 (3.1%) were called active. Cut-off read from the data, not from the text of the source: active = activity change below about -30%; inactive = the rest. Only a selection was taken, and actives are over-represented in it overall.

Target: D(1A) dopamine receptor (Homo sapiens) (UniProt P21728)
Assay: Antagonist of Human D 1 Dopamine Receptor: qHTS
Conditions: HEK293 TREx D1 cells, calcium flux, dopamine EC80; at 10 µM; active compounds read low
Excerpt: Dopamine receptors (DARs) are involved in the etiology and/or therapy of a number of neuropsychiatric and endocrine disorders. For instance, all receptor-based antiparkinsonian drugs work via stimulating the […] DAR subtype whereas all FDA-approved antipsychotic agents are antagonists of this receptor. […] There are three different types of allosteric modulators that we are seeking, two of which will stimulate or augment receptor signaling, allosteric agonists and potentiators, while the third, allosteric antagonists, will attenuate receptor signaling. The present primary screening assay measures compound antagonism after an EC80 addition of dopamine by tracking calcium flux in a […], inducible Hek293 Trex D1 cell line. NIH Chemical Genomics Center [NCGC] NIH Molecular Libraries Probe Centers Network [MLPCN] MLPCN Grant: NS064831-01 Assay Submitter (PI): David Sibley
Freshly passaged cells are plated in 1536 well black, clear bottom plates at a density of 4000 cells/well in 3 ul of complete media containing 1x tetracycline inducer. After an overnight incubation at 30 C in 5% CO2, cells are loaded with 2 ul of the no wash Calcium Assay Kit (ABD Bioquest) and incubated at room temperature for 30 to 90 minutes. Agonist read: A 10 cycle (1 second/cycle) baseline measurement is taken and then the FDSS online 1536 pintool delivers 23 nl of compound library (as well as dopamine controls) to the plate. The plate is measured for kinetically at 1 cycle/sec for 180 seconds. Following the 180 second read, 1 ul of an EC80 (negative modulation assay) is delivered by an onboard pipette head. Measurements are taken kinetically for an additional 180 seconds.
% is set by controls: 0 for no effect and ±100 for the full control effect.

Sequence of D(1A) dopamine receptor (Homo sapiens) (P21728 whole entry, looked up): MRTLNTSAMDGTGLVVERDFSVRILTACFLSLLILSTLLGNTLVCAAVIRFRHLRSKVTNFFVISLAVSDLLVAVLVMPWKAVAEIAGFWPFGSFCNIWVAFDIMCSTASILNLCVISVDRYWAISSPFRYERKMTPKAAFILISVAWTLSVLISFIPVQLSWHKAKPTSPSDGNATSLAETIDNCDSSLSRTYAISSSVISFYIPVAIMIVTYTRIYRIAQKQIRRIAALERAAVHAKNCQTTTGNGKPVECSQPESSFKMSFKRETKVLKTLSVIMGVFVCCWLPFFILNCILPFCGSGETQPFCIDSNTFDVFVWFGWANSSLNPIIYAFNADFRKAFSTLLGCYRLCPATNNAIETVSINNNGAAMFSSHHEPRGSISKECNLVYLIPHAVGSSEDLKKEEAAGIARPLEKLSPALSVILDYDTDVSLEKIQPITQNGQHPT

| SMILES | activity change, negative = inhibition |
| --- | --- |
| COc1cc(COCC(O)CN2CCN(Cc3ccc4c(c3)OCO4)CC2)cc(OC)c1OC (stereo not given) | -31.1% (active) |
| CN(CC(=O)Nc1ccccc1F)S(=O)(=O)c1ccc2c(c1)c(=O)n(C)c(=O)n2C | 8.37% (inactive) |
| CCc1ccc(NC(=O)c2cc(S(=O)(=O)NC3CCCCCC3)ccc2F)cc1 | 1.8% (inactive) |
| COc1cccc(C(=O)NCc2ccc3c(c2)CCN3C(=O)c2ccncc2)c1 | -7.86% (inactive) |
| O=C(NCc1ccco1)c1nc2ncccn2n1 | 8.67% (inactive) |
| COC(=O)c1ccc(/C=N/OCC(=O)Nc2cc(F)ccc2F)cc1 | -33% (active) |
| COc1ccc(NC(=O)CSc2nnc(C3CC3)n2C)cc1S(=O)(=O)N1CCCCC1 | 5.62% (inactive) |
| CN(C)c1ccc(C=NCCc2ccc(S(N)(=O)=O)cc2)cc1 | 0.508% (inactive) |
| COc1cccc(NS(=O)(=O)c2ccc(-c3coc(C)n3)cc2)c1 | -22% (inactive) |
| O=C(Cn1[nH]c(=O)c2ccccc2c1=O)Nc1cccc(-c2nnc3n2CCCCC3)c1 | -31.5% (active) |
| Cc1ccc(NC(=S)N(CCN(C)C)Cc2cccs2)cc1C | -42.5% (active) |
| CN1c2ccc(Cl)cc2-c2nc(SCC(=O)Nc3cc(F)ccc3F)ncc2S1(=O)=O | 24.7% (inactive) |
| COc1ccc(CNC(=O)c2cc3cccc(OC)c3oc2=O)cc1 | -1.99% (inactive) |
| O=[N+]([O-])c1ccc(N2CCN(c3ccc(O)cc3)CC2)c(Cl)c1 | -19% (inactive) |
| O=C(O)CCCc1ccccc1 | -31.7% (active) |
| Cc1ccc(S(=O)(=O)c2nc(-c3ccco3)oc2SCC(=O)Nc2ccc(F)cc2)cc1 | -3.5% (inactive) |
| O=C(O)c1cc(S(=O)(=O)N(Cc2ccccc2)c2ccccc2)ccc1Cl | 11.6% (inactive) |
| COc1cccc(NC(C)=[N+](C)CCNS(=O)(=O)c2ccc(Cl)cc2)c1 | -6.9% (inactive) |
| Cc1nn(-c2ccc(F)cc2)c(-n2cccc2)c1C(=O)N1CCN(c2ccccc2)CC1 | 21% (inactive) |
| CCCCN(CC)C(=O)c1c[nH]c2ccc(S(=O)(=O)Nc3cccc(OC)c3)cc2c1=O | 16.9% (inactive) |
| COC(=O)c1ccc(Oc2nc(NC(C)C)nc(SC)n2)cc1 | -9.38% (inactive) |
| Cc1cccc(OCC(=O)Nc2ccccc2F)c1 | -0.963% (inactive) |
| COc1cccc(CNC(=O)C2CCN(S(=O)(=O)c3ccc4c(ccn4C)c3)CC2)c1 | -13.2% (inactive) |

| SMILES | activity change, negative = inhibition |
| --- | --- |
| O=[N+]([O-])c1ccccc1NCc1ccc(Cl)cc1 | -2.99% (inactive) |
| COc1ccc(/C(O)=C2/C(=O)C(=O)N(CCCN(C)C)C2c2ccccc2)cc1OC (stereo not given) | -33.2% (active) |
| COc1ccc(CSc2nnnn2-c2ccc(O)cc2)cc1F | -36.7% (active) |
| Cc1ccccc1S(=O)(=O)N1[C@@H](c2cccc(Cl)c2)C(C(=O)O)=CC[C@H]1c1ccc(Cl)cc1 | -39.7% (active) |
| Cc1ccc(NC(=O)Nc2sc3nc4n(c(=O)c3c2C)CCC(C)CC4)c(Cl)c1 (stereo not given) | 10.9% (inactive) |
| NS(=O)(=O)c1ccc(NC(=O)COc2ccc(S(=O)(=O)NC3CCCCC3)cc2)cc1 | 9.54% (inactive) |
| CCOC(=O)c1c(NC(=O)c2cc(CC)on2)sc(C(C)=O)c1C | -23.3% (inactive) |
| O=C(O)c1cccnc1Sc1ncnc2sc3c(c12)CCC3 | 11.4% (inactive) |
| COc1cccc(CNC(=O)Cc2csc3nc(-c4ccccc4)cn23)c1 | 8.74% (inactive) |
| CCN(Cc1ccccc1)Cc1c(O)ccc2c(=O)c(-c3ccc(Cl)cc3Cl)coc12 | -1.12% (inactive) |
| COc1ccc(NC(=O)CCNS(=O)(=O)c2ccc3c(c2)CCCC(=O)N3)cc1Cl | 1.62% (inactive) |
| Cc1cccc2c1-c1sc(C(=O)Nc3ccc(F)cc3F)cc1CO2 | -14.5% (inactive) |
| COc1ccc(CNC(=O)c2ccc(NC(=O)N3CC4CCCN4c4ccccc43)cc2)cc1 (stereo not given) | 40.5% (inactive) |
| O=C(c1cc(-c2ccc(Cl)cc2)on1)N1CCN(c2ccccc2)CC1 | 8.05% (inactive) |
| CCC1(C)CC(=O)c2c(ccc3oc(C(=O)Nc4ccc(C(C)=O)cc4)c(C)c23)O1 (stereo not given) | -2.38% (inactive) |
| COc1ccc(C(=O)NCCc2ccc(S(N)(=O)=O)cc2)cc1OC | -31% (active) |
| Cc1nnc(SCc2cc(=O)c3cc(F)ccc3[nH]2)n1C | -67.4% (active) |
| Cc1ccc(-n2c(=O)c3cccnc3n2CC(=O)NCc2ccc(F)cc2)cc1C | 4.39% (inactive) |
| Cc1ccc(CCn2c3c(c4ccccc42)CN(C)CC3)cn1 | -37.8% (active) |
| O=C(Nc1ccncc1)Nc1ccc(F)cc1 | 9% (inactive) |
| CCC(C(=O)N1CCN(S(=O)(=O)c2sc(C(=O)O)c(C)c2C(=O)O)CC1)c1ccccc1 (stereo not given) | -4.86% (inactive) |
| COc1ccc(C2CC(=O)NC(=O)C2)cc1 | 6.98% (inactive) |
